Bioassay records deposited in PubChem by National Center for Advancing Translational Sciences (NCATS).
RXFP1 ag: activates the human relaxin receptor RXFP1; Q9HBX9; HEK293T-RXFP1 cAMP TR-FRET, 30 min; response scale: percent of porcine relaxin response, buffer zero; Potency, µM (highest dose often 57.5 µM), usual class: activators; 370,000 tested, 0.3% active; active = well fitted activation curve with a large enough effect; inconclusive = small, poorly fitted or top-dose-only effect; also: nearly all actives have a fitted effect of over 60% in size
Target sequence (Q9HBX9 whole entry, looked up): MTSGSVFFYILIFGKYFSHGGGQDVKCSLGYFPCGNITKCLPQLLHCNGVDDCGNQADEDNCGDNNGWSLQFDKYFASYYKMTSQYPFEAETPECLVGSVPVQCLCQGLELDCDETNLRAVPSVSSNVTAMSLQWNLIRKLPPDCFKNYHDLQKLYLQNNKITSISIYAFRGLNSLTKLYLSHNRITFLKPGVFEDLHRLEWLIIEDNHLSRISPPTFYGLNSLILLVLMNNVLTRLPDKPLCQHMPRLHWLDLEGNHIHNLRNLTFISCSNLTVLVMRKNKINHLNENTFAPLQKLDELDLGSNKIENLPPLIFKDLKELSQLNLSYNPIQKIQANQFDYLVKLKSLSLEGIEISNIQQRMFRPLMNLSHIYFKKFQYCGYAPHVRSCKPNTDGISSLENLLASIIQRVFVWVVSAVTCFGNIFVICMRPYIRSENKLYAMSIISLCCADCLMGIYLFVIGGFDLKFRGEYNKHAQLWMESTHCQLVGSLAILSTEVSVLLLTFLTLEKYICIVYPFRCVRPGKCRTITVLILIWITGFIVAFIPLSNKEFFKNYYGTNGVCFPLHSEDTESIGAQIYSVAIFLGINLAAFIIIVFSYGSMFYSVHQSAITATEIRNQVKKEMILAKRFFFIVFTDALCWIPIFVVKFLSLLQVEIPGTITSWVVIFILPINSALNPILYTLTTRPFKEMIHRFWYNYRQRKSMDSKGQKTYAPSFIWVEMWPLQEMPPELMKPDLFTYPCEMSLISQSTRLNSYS
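Agonist response is measured as cAMP accumulation in an RXFP1-transfected HEK293T line under PDE4 inhibition. Values are scaled between buffer-only and 29 nM porcine relaxin, and EC50s come from standard Hill equation fits.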
Akt phos inh: inhibitors of Akt phosphorylation. Neuro2A IGF-stimulated pAkt S473 HTRF, 20 min; stronger effect = lower value. AID 651550. 360,000 tested, 0.32% active. activity change, % for hits at 50 µM; in the data active = activity change below about -80%; inconclusive = mostly about -51% to -80%
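Neuro2A cells in DMEM with 0.5% FBS, overnight at 37 deg C, given compound at single 50 µM final, then IGF (6 nM final) for 20 min at 37 deg C. Lysed; phospho-Akt Ser473 by HTRF after 24 h, 665/615 ratio.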
RXFP1 antagonist: blocks the human relaxin receptor RXFP1; Q9HBX9; HEK293-RXFP1, relaxin-stimulated cAMP HTRF, 30 min; stronger effect = lower value; activity change, negative = inhibition, % at 57.5 µM; 350,000 tested, 0.59% active;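 active = activity change of -60% or lower, but not beyond a set lower limit; inconclusive = change between -60% and -40%, or beyond the set limit; inactive = change above -40%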
gsp ag: agonists of gsp mutant (McCune-Albright syndrome); 340,000 tested, 0.13% active; Potency, µM (series often up to 76.9 µM), hits mostly activators; gsp mutant cells, cAMP HTRF, 30 min; AID 624287; active = well fitted activation curve with a large enough effect; inconclusive = small, poorly fitted or top-dose-only effect, or another doubt; inactive = no such curve, though single readings can be large or run the other way; cell line not stated here;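 also: phosphodiesterase inhibitor Ro 20-1724 added with compounds to block cAMP breakdown; nearly all actives have a fitted effect of over 60% in size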
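Cells in DMEM/10% FBS with G418 were pretreated with compounds in DMSO plus […] (300 uM stock) for 30 min at 37C. cAMP was measured by HTRF (cAMP-d2 plus anti-cAMP antibody-K) after 30 min at room temperature.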
gsp antagonist: antagonizes gsp, the McCune-Albright syndrome mutation; gsp-mutant cells, cAMP HTRF, 30 min; Potency, µM (highest dose often 76.9 µM), usual class: inhibitors; 340,000 tested, 0.4% active; calls by dose curve; cell line not stated here;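 also: intracellular cAMP measured with PDE inhibitor Ro 20-1724 present during compound exposure; nearly all actives have a fitted effect of over 65% in size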
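Cells, 2000/well, grown 16–24 h in DMEM 10% FBS with 0.5 mg/ml G418, then compounds plus […] (300 uM addition stock), 30 min at 37C. cAMP read by HTRF (cAMP-d2 and anti-cAMP antibody-K in lysis buffer) after 30 min RT.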
Numbers stand for hits; n = inactive; u = inconclusive; x = not tested or not shown; [ ] = dose if it differs, or a comment. An excerpt weighted towards active compounds, which were near 1.2% of everything screened.

SMILES | RXFP1 ag | Akt phos inh | RXFP1 antagonist | gsp ag | gsp antagonist
O=C(OCc1nc2ccccc2[nH]1)C12CC3CC(CC(C3)C1)C2 | n | n | n | n | 35.5µM
O=C(CN1C(=O)c2cccc3cccc(c23)C1=O)NCCCO | n | n | n | 14µM | n
CCOC(=O)c1c(NC(=S)Nc2ccc(Cl)cc2)sc(C)c1C | n | n | n | n | n
CC(C)(C)c1ccc2c(c1)OC(C(=O)N/N=C\c1ccc(-c3cccc(C(=O)O)c3)o1)CO2 (centres undefined) | n | n | -74.5 | n | n
Cc1cc(C)c(/C=C/c2onc(C)c2S(=O)(=O)N2CCC(C(=O)Nc3ccc(Cl)c(C(F)(F)F)c3)CC2)c(C)c1 | n | x | n | x | x
Cn1c2c(c(=O)n(C)c1=O)C(C(F)(F)F)(C(F)(F)F)N=C(c1ccc(Cl)cc1)N2 | n | n | n | n | 40µM
Cc1ccc(C)c(CN2C(=O)c3ccccc3S(=O)c3ccc(C(=O)NCc4ccco4)cc32)c1 (centres undefined) | n | x | x | x | x
CCOC(=O)c1ccc(Oc2nc(N(C)C)nc(N3CCOCC3)n2)cc1 | n | n | n | n | 50µM
CN1CCN(c2cc(N3CCN(C(=O)c4ccco4)CC3)c3c4c(onc24)-c2ccccc2C3=O)CC1 | n | n | n | n | n
Cc1cc(NC(=O)COCc2cc(-c3ccc(F)cc3)on2)ccc1Br | n | x | n | x | x
Cc1ccc(CSC2=Nc3ccccc3C3=NC(=O)CN23)cc1 | n | n | n | u | n
CCOc1ccc(NC(=O)C2CC(C)=C(C)CC2C(=O)O)cc1 (centres undefined) | n | -118.5% | n | n | n
CCOC(=O)CNC(=O)CSc1nnc(-c2cccc(C)c2)n1-c1ccc(OC)cc1 | n | n | n | n | 6.3µM
O=C1c2cccc(NCCCNCCO)c2C(=O)c2cccc(NCCCNCCO)c21 | x | n | u | n | 40µM
CCOc1ccc(NS(=O)(=O)c2ccc(NC(=S)NC(C)=O)cc2)cc1 | n | n | -69.6 | u | n
CCC(=O)NC(Nc1sc2c(c1C(=O)OC)CCC2)C(Cl)(Cl)Cl (centres undefined) | n | n | x | n | n
COc1ccc(C2C(C(=O)N3CCC(C)CC3)c3ccccc3C(=O)N2C)cc1 (centres undefined) | n | n | n | n | n
CCCC(=O)Nc1ccccc1C(=O)OCc1cc(=O)n2nc(C(C)C)sc2n1 | n | x | n | x | x
CCOC(=O)c1cnc2c(OC)cccc2c1N1CCN(c2ccccc2OC)CC1 | n | n | n | n | n
COCCNS(=O)(=O)c1ccc2c(c1)C(=NO)c1cc(S(=O)(=O)NCCOC)ccc1-2 | n | n | n | n | n
COCCNC(=O)/C(C#N)=C/c1cccc(NC(=O)c2ccccc2Cl)c1 | n | n | u | n | n
Cc1cc(C)c(NC(=O)Cn2c(=O)n(CCC(=O)NCc3ccccc3Cl)c(=O)c3sccc32)c(C)c1 | u | x | n | x | x
CCOc1ccc(-c2nc3c(C#N)c[nH]n3c2NC2CCCC2)cc1 | n | x | n | x | x
Cc1cc(C)c(NC(=O)COC(=O)Cc2cccs2)c(C)c1 | n | n | -109 | n[15.4 µM] | n
CCOC(=O)c1cn(-c2ccccc2)nc1-c1ccncc1 | n | -118% | n | n | n
SMILES | RXFP1 ag | Akt phos inh | RXFP1 antagonist | gsp ag | gsp antagonist
COc1ccc(NC(=O)/C(Cl)=C(/Cl)S(=O)Cc2ccccc2)cn1 (centres undefined) | n | n | -72 | n | n
CCC(Sc1nc(-c2ccccc2)[nH]c1S(=O)(=O)c1ccc(C)cc1)C(=O)O (centres undefined) | n | x | n | x | x
c1csc(-c2nnc(NC3CCCCC3)c3ccccc23)c1 | n | n | n | n | 40µM
CCOC(=O)c1[nH]cnc1C(=O)Nc1ccccc1 | n | n | n | n[15.4 µM] | x
Cc1cn(C)c(CC(=O)Nc2cccc(Cl)c2C)c1C(=O)O | n | x | n | x | x
Cc1ccccc1-n1nc(CO)c(C(=O)NCC(c2ccccc2)c2ccccc2)n1 | n | x | u | x | x
COC(CNC(=O)c1ccc(-n2c(=S)[nH]c3ccccc3c2=O)cc1)OC | n | n | -75.3 | n[15.4 µM] | n
CCOC(=O)c1cc(S(=O)(=O)N2CCN(c3cc(Cl)ccc3C)CC2)[nH]n1 | n | x | u | x | x
O=C(c1cccs1)N1N=C(c2ccc(O)cc2)CC1c1ccccc1 (centres undefined) | n | n | n | n | u
Cc1cc(NC(=O)CSc2nc3ccccc3c(=O)n2-c2ccccc2)no1 | n | n | n | n[15.4 µM] | n
O=C(NCC(c1ccco1)N1CCc2ccccc21)C(=O)Nc1ccccc1 (centres undefined) | n | n | -66 | n[15.4 µM] | n
CCC(Oc1ccccc1F)C(=O)N1CCC(c2nc3ccccc3s2)CC1 (centres undefined) | n | x | n | x | x
COc1cc(NC(=O)COc2cc(O)c3c(c2)OC(C)(C)CC3=O)cc(OC)c1OC | n | n | x | x | 35µM
Cc1cccc(N2CCN(C(=O)c3cccn3-c3nnc(N4CCCCC4)s3)CC2)c1C | n | x | -68 | x | x
Cc1ccc(N(Cc2cc3ccccc3[nH]c2=O)C(=O)c2ccco2)c(C)c1 | n | -112% | n | n | n
Cc1cc(O)c(C(C)C)cc1Cl | x | x | n | x | x
O=C1c2ccccc2-c2onc3c(N4CCN(CCO)CC4)cc(N4CCN(C(=O)c5ccco5)CC4)c1c23 | n | n | n | n[15.4 µM] | 17.8µM
Cc1ccc(NC(=O)c2ccc3c(c2)NC(=O)c2ccccc2S3)cc1 | n | x | n | x | x
CC1CC(=O)NN=C1c1ccc(NCC(C)(C)NCC(O)COc2cc(Cl)ccc2C#N)cc1 (centres undefined) | x | x | n | x | x
O=C(CSc1nc2ccc([N+](=O)[O-])cc2[nH]1)NC1CCCCCC1 | n | n | n | n[15.4 µM] | 40µM
Cc1cccc(NCCNc2cccc(C)c2)c1 | n | -104% | n | n | n
CCOc1ccc2nc(NC(=O)C3(C)CC3(Br)Br)sc2c1 (centres undefined) | x | n | -84.5 | n | u
COC(=O)c1c(C)nsc1NC(=O)Oc1ccccc1 | n | n | n | 4.5µM | n
CC(=O)Nc1cccc(-c2csc(Nc3ccc(C)cn3)n2)c1 | n | n | -60 | n | n
O=C(c1ccc2c(c1)N(Cc1ccccc1F)C(=O)c1ccccc1S2(=O)=O)N1CCC(Cc2ccccc2)CC1 | n | x | x | x | x
CC1CCCCN1CCCNC(=O)c1cc(Sc2cccc(Cl)c2)nc2ccccc12 (centres undefined) | n | x | n | x | x
CCOc1ccc(CCNC(=O)Cn2nc(-c3ccc(C)cc3)ccc2=O)cc1OCC | n | x | n | x | x
CCOc1cc(S(=O)(=O)NCc2ccc(OC)cc2)c(OCC)cc1-n1cnnn1 | n | -92% | n | n | n
c1ccc(CCNCCCOc2cccc3ccccc23)cc1 | n | n | -95 | n | n
CC1=C(c2ccc(C(C)C)cc2)S(=O)(=O)N=C1N1CCC(C(=O)NCCc2ccco2)CC1 | n | x | n | x | x
